Test results from PubChem BioAssay AID1508615 (Milbrandt Lab, Department of Genetics, Washington …, 2020).
Screen size: about 1,600 compounds; about 20 (1%) were called active. Shown is part of a subset that was picked to be rich in actives. Unmarked numbers belong to inactive results.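 Rule for the calls: active = ratio of uncleaved NAD to its breakdown product ADP-ribose above 4, meaning the enzyme was inhibited; inactive = the rest.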

What follows are compounds tested against NAD(+) hydrolase SARM1 (Homo sapiens) (UniProt Q6SZW1) (assay: inhibition of SAM-TIR NAD hydrolysis to ADPR – cell lysate, HPLC readout, primary screen (AID 1508615;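 note: substrate NAD at 5 µM with 60 min at 37 °C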)). Settings: HEK293T SAM-TIR lysate, NAD/ADPR ratio by HPLC; at 5 µM; active compounds read high.
NAD(+) hydrolase SARM1 (Homo sapiens), sequence (Q6SZW1 whole entry, looked up): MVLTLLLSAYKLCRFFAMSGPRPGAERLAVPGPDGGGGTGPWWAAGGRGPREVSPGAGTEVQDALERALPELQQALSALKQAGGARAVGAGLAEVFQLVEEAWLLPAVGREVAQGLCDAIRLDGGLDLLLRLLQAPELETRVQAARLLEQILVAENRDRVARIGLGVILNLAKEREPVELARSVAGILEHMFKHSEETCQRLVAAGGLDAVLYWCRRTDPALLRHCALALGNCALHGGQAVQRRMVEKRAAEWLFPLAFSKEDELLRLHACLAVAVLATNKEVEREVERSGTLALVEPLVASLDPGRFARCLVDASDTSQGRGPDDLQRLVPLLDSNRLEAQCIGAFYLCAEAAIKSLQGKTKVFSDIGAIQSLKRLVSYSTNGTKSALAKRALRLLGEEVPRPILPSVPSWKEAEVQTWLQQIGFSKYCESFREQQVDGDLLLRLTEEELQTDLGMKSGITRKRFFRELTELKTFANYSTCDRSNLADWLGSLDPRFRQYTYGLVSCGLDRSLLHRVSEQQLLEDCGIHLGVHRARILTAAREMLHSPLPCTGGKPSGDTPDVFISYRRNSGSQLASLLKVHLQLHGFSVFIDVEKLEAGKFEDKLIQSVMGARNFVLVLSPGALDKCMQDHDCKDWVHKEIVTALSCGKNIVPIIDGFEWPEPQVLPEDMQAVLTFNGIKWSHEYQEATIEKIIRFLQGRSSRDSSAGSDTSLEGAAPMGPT
For CC1(C)CC[C@]2(C(=O)n3ccnc3)CC[C@]3(C)[C@H](C(=O)C=C4[C@@]5(C)C=C(C#N)C(=O)C(C)(C)[C@@H]5CC[C@]43C)[C@@H]2C1, the NAD/ADPR ratio was 6.5 (active).
For Cc1cc(O)c(-c2cc(O)c(C)cc2O)cc1O, the NAD/ADPR ratio was 5.8 (active).
O=[N+]([O-])c1ccc(/C=C/c2ccncc2)cc1 gave an NAD/ADPR ratio of 3.
For Nc1ccc(Br)cc1Br, the NAD/ADPR ratio was 3.
CC12CCC(C(=Nc3ccc(N=C4C(=O)C5(C)CCC4C5(C)C)cc3)C1=O)C2(C)C was tested, and the NAD/ADPR ratio was 3.
Cc1nc2ccc(Cl)cn2c1[N+](=O)[O-] showed an NAD/ADPR ratio of 3.
Cc1cc(=O)n2c3c(c4c(cc13)c(CN(C)C)cc(=O)n4C)OC2 showed an NAD/ADPR ratio of 3.
Compound CCOP(=O)(OCC)/C(C#N)=C/c1ccc(-c2ccc(F)cc2F)o1 has an NAD/ADPR ratio of 3.
Work on CSc1cccc(NC(=O)Nc2nc3c(C)cccc3s2)c1 yielded an NAD/ADPR ratio of 3.
Compound Oc1ccc(Cc2ccccc2Cl)c(O)c1 has an NAD/ADPR ratio of 3.
Compound Cc1[nH]c(=S)[nH]c(=O)c1CCC1OCCO1 has an NAD/ADPR ratio of 3.
Work on CCCCOc1nc2c(c(=O)n(C)c(=O)n2C)n1C yielded an NAD/ADPR ratio of 3.
With O=C(O)CCC1(c2ccccc2)NC(=O)NC1=O (centres undefined) the NAD/ADPR ratio was 3.
Cc1cc2c(cc1[N+](=O)[O-])NC(CNC(C)C)CC2 (centres undefined) gave an NAD/ADPR ratio of 3.
CC1=C(c2ccccc2)C=NNCC1=O showed an NAD/ADPR ratio of 3.
O=C(/C=C/c1cccnc1)c1ccccc1O gave an NAD/ADPR ratio of 3.
Cc1nnc(Cc2ccccc2)c2n[nH]c(C)c12 was tested, and the NAD/ADPR ratio was 3.
N/C(CC(=O)Nc1cc(C(F)(F)F)ccc1Cl)=N\O gave an NAD/ADPR ratio of 3.
Compound Cn1c(=O)c2[nH]c(COc3ccc(C(C)(C)C)cc3)nc2n(C)c1=O has an NAD/ADPR ratio of 3.
With CN(C)c1nc(=Nc2cccc(Cl)c2)ss1 the NAD/ADPR ratio was 11.3 (active).
Cc1ccc2c(c1)c1ccc3c(c1n2C)C(=O)C=CC3=O was tested, and the NAD/ADPR ratio was 5.6 (active).
Clc1ccc(SCNc2ccccc2Cl)cc1 gave an NAD/ADPR ratio of 3.
In the case of O=C(O)c1ccc(NCc2nc3ccccc3[nH]2)cc1, the NAD/ADPR ratio is reported as 3.
Compound O=C1c2cc([N+](=O)[O-])ccc2-c2cc(Br)c(N=C(NO)C(F)(F)F)cc21 has an NAD/ADPR ratio of 3.
Compound CN(C)CC1C2CCC(C2)C1O (centres undefined) has an NAD/ADPR ratio of 3.
With COc1ccc(C2=NC(=O)NC2c2ccc(OC)cc2)cc1 (centres undefined) the NAD/ADPR ratio was 3.
Work on Cc1nc(Nc2ccc(F)cc2)nc(Nc2ccc(F)cc2)c1[N+](=O)[O-] yielded an NAD/ADPR ratio of 3.
In the case of O=C1C=C(c2ccccc2)OC(=O)C1C(=O)c1ccccc1 (centres undefined), the NAD/ADPR ratio is reported as 3.
Work on Cc1cc2cc3c(=O)[nH]c(=O)cc-3n(CC(O)C(O)C(O)CO)c2cc1C (centres undefined) yielded an NAD/ADPR ratio of 3.3.
In the case of c1ccc2c(c1)Oc1cccc3cccc-2c13, the NAD/ADPR ratio is reported as 3.
In the case of O=C(Oc1ccc[nH]c1=O)c1cccc(Cl)c1, the NAD/ADPR ratio is reported as 3.
CCCCCC(=O)N1CCCC1 was tested, and the NAD/ADPR ratio was 3.
Cn1ncc2c(Nc3ccccc3Cl)nc(Nc3ccccc3Cl)nc21 gave an NAD/ADPR ratio of 3.
COc1ccc2c(c1)c1ccc3c(c1n2C)C(=O)C=CC3=O was tested, and the NAD/ADPR ratio was 7.6 (active).
Work on Cc1nc2c(O)cccc2cc1CO yielded an NAD/ADPR ratio of 3.
In the case of O=C(O)C(Cc1cn[nH]n1)=NO, the NAD/ADPR ratio is reported as 3.
Work on NC(=O)Nc1n[nH]c(-c2ccccc2)n1 yielded an NAD/ADPR ratio of 3.
Cc1cccc2c1c1ccc3c(c1n2C)C(=O)C=CC3=O was tested, and the NAD/ADPR ratio was 8.3 (active).
COc1cc(-c2ccc(NC(=O)NC3CC3)c(OC)c2)ccc1NC(=O)NC1CC1 showed an NAD/ADPR ratio of 3.
Work on Cc1nc(N)nc(Nc2ccc(C#N)cc2)c1Br yielded an NAD/ADPR ratio of 3.
With CCOc1nc(OCC)c2cnn(C)c2n1 the NAD/ADPR ratio was 3.
CC(C)(C)NC1=NCCNC(c2ccccc2)=C1 was tested, and the NAD/ADPR ratio was 3.
With CCOC(=O)c1ccc2c(c1)NCc1cccc(OC)c1O2 the NAD/ADPR ratio was 3.
For CC(C)(NC(=O)c1cc(Cl)c2ccccc2c1O)C(=O)O, the NAD/ADPR ratio was 3.
In the case of CCOC(=O)/C(C#N)=C/c1c[nH]c2ccccc12, the NAD/ADPR ratio is reported as 3.
Cc1ccc(C(C)C)cc1NC(=O)Nc1ccc([N+](=O)[O-])cc1 showed an NAD/ADPR ratio of 3.
In the case of Cc1ccc(-c2nc(-c3nccc4ccccc34)oc2-c2ccccc2)cc1, the NAD/ADPR ratio is reported as 3.
CC1=C(C#N)C(C)(C)C(C#N)=C(C)N1 was tested, and the NAD/ADPR ratio was 3.
O=S(=O)(O)c1ccc2c(c1)C(C(Cl)(Cl)Cl)OC(C(Cl)(Cl)Cl)O2 (centres undefined) gave an NAD/ADPR ratio of 3.
Cc1ccc(N=Nc2ccc(C)cc2NC(=O)Nc2ccccc2F)cc1 showed an NAD/ADPR ratio of 3.
O=C(Nc1ccc(Cl)c([N+](=O)[O-])c1)Nc1nc2ccccc2s1 was tested, and the NAD/ADPR ratio was 3.
Work on C=CCN(CC=C)C(=O)Nc1cc(OC)ccc1OC yielded an NAD/ADPR ratio of 3.2.
CCCc1cc(=O)oc2c3c(c4c(c12)OC(C)(C)C=C4)OC(C)C(C)C3O (centres undefined) gave an NAD/ADPR ratio of 3.
In the case of S=c1nc[nH]c2c1cnn2-c1ccccc1, the NAD/ADPR ratio is reported as 3.
In the case of CCCCN1CCNC1=S, the NAD/ADPR ratio is reported as 3.
Work on CC1CCC(C(C)C)C(NC(=O)c2ccncc2)C1 (centres undefined) yielded an NAD/ADPR ratio of 3.
Work on CCOC(=O)Cc1cc(=O)[nH]n(-c2ccccc2)c1=O yielded an NAD/ADPR ratio of 3.
With CCN(CC)CCNC(=O)c1ccc(NCN2C(=O)NC(c3ccccc3)(c3ccccc3)C2=O)cc1 the NAD/ADPR ratio was 3.
With CN(C)C(=O)c1cccc(COc2ccc(N3C(N)=NC(N)=NC3(C)C)cc2Cl)c1 the NAD/ADPR ratio was 3.
C=CCOc1ccnc(-c2ccccc2)n1 gave an NAD/ADPR ratio of 3.
Work on CC(O)c1nc2c(c(=O)n(C)c(=O)n2C)n1C (centres undefined) yielded an NAD/ADPR ratio of 3.
Compound Cc1cccc(NC(=S)Nc2cccc(C)n2)n1 has an NAD/ADPR ratio of 3.
In the case of Oc1ccccc1-c1nc2c3ccccc3c3ccccc3c2[nH]1, the NAD/ADPR ratio is reported as 3.
CCOc1ccc(NC(=O)C2CCCN(C)C2)cc1 (centres undefined) was tested, and the NAD/ADPR ratio was 11.2 (active).
For Cc1ccc(S(=O)(=O)N(C)C)cc1[N+](=O)[O-], the NAD/ADPR ratio was 3.
Cn1ncc2c(Nc3ccccc3Cl)nc(Cl)nc21 was tested, and the NAD/ADPR ratio was 3.
COc1cccc(/C=C2\CCc3ccccc3C2=O)c1 was tested, and the NAD/ADPR ratio was 3.
Compound CCCCSc1nc(C(=O)O)cc(=O)[nH]1 has an NAD/ADPR ratio of 3.
N#Cc1cnn(-c2cccc(Cl)c2)c1-n1cccc1 was tested, and the NAD/ADPR ratio was 3.
